Among the data in PubChem BioAssay AID504329 (Southern Research Specialized Biocontainment Screening …, 2011) are inhibition values, retold here.

Values joined by “and” are separate entries in the source; they are usually repeats but may differ in a detail not shown here. Identical values can stand only once. The campaign covered roughly 340,000 compounds. About 1,000 (0.29%) were called active. No stated cut-off is given here; in the data, inconclusive means inhibition above about 27% without an active follow-up result; inactive means below that. A selection follows. Entries with a potency or affinity are not part of this list.

The experiment can be described thus: NS1A inhibition, H1N1 influenza, cell based functional assay (AID 504329). The note with it: percent inhibition, at 12.5 µM, active compounds read high.
In the case of `Cc1cccc(NS(=O)(=O)c2csc(C(N)=O)c2)c1`, the inhibition was 14.1% (inactive).

As for `Cc1cccc(OCCCC(=O)NNC(=O)c2ccc(F)cc2)c1`, the inhibition was -5.91% (inactive).

Regarding `COc1cc(N=Nc2ccc(C(=O)N(C)C)cc2)c(C)cc1N`, the inhibition was 11.5% (inactive). In the case of `COc1ccc(N=Nc2ccc(N)nc2N)cc1` it was 20.4% (inactive). For `Cn1c(Cn2c(=O)sc3ccccc32)nnc1SCC(=O)NCCc1ccccc1`, the inhibition is 1.01% (inactive). On to `CN(C)c1ccc(N=Nc2ccccc2C(=O)OCC(=O)Nc2ccccc2C(F)(F)F)cc1`, for which the inhibition is 28.2% (inactive).

For the compound `CC(=O)c1ccc(NC(=O)COC(=O)c2ccccc2N=Nc2ccc(N(C)C)cc2)cc1`, the inhibition is 17.2% (inactive). Regarding `CN(C)c1ccc(N=Nc2ccccc2C(=O)OCC(=O)N2CCCCCC2)cc1`, the inhibition was 28.4% (inactive). In the case of `CN(C)c1ccc(N=Nc2ccccc2C(=O)OCC(=O)N(C)C2CCCCC2)cc1` it was 10.8% (inactive); in that of `CN(C)c1ccc(N=Nc2ccccc2C(=O)OCC(=O)NCC2CCCCC2)cc1`, 8.64% (inactive); in that of `CN(C)c1ccc(N=Nc2ccccc2C(=O)OCC(=O)N2CCCC2)cc1`, 22.2% (inactive). With `COC(=O)c1cc(C(=O)OCC(=O)NC2CCS(=O)(=O)C2)cc([N+](=O)[O-])c1` (stereo not drawn), the inhibition is 6.69% (inactive). On to `O=C(CCC1CCCN(C(=O)c2ccoc2)C1)NCc1ccccc1F` (stereo not drawn), for which the inhibition is -1.5% (inactive). For `COc1ccccc1NC(=O)Nc1nc(CC(=O)Nc2ccc(F)cc2)cs1` the value was -9.19% (inactive). With `COc1ccccc1NC(=O)Nc1nc(CC(=O)Nc2ccc(OC)c(OC)c2)cs1`, the inhibition was -0.35% (inactive). In the case of `O=C(Cn1nnc(-c2ccccc2F)n1)Nc1ccc2c(c1)OCCO2` it was -0.7% (inactive); in that of `C[C@H](NC(=O)c1nc[nH]c1C(=O)N1CCc2ccccc2C1)c1ccccc1`, -11.5% (inactive); in that of `O=C(N/N=C/c1cccc2cccnc12)c1ccccc1O`, 0.6% (inactive).

Take `CCOc1ccc(C(=O)Nc2cccc3cccnc23)cc1`: the inhibition is -4.15% (inactive).

Consider `O=C(COc1ccc(Cl)cc1)N/N=C/c1cccc2cccnc12`, for which the inhibition was 2.4% (inactive). For `CCOc1ccccc1C=NNC(=O)c1cccc2ccccc12` the value was -22.3% (inactive); for `COc1ccc(C(=O)N/N=C/c2cccnc2)cc1`, -5.94% (inactive). In the case of `COc1ccc(C(=O)N/N=C/c2ccc3cccc(O)c3n2)cc1` it was -2.2% (inactive). In the case of `CCN(CC)CCNC(=O)/C(=C/c1cn(C)c2ccccc12)NC(=O)c1ccc(OC)c(OC)c1` it was -22.9% (inactive); in that of `COC(=O)Cc1[nH]nc2c1C(c1cccc(OC)c1OC)C(C#N)=C(N)O2` (stereo not drawn), -3.61% (inactive); in that of `CN(c1ccccc1)S(=O)(=O)CS(=O)(=O)N(C)c1ccccc1`, -0.79% (inactive). On to `COc1ccccc1CNC(=O)CCCn1nc(C)n2ccnc2c1=O`, for which the inhibition is -0.77% (inactive).

Consider `CCCOc1ccc(N2CC(C(=O)Nc3ccc(N4CCOCC4)cc3)CC2=O)cc1` (stereo not drawn), for which the inhibition is -0.783% (inactive).

Regarding `CCCC(C)C(=O)Nc1cccc(NC(C)=O)c1` (stereo not drawn), the inhibition is -2.06% (inactive). On to `COc1ccccc1CNC(=O)COC(=O)c1cccc(-n2cnnn2)c1`, for which the inhibition is -6.66% (inactive). For `Cc1ccc(NC(=O)C2CCCN2C(=O)OCc2ccccc2)c(O)c1` (stereo not drawn) the value was 0.49% (inactive); for `COc1cc(/C=C2\SC(c3ccc(C)cc3)=NC2=O)cc(OC)c1O`, 17.9% (inactive). As to `COc1cc(/C=C2\SC(N)=NC2=O)cc(Cl)c1O`, the inhibition is 4.85% (inactive). Take `O=C(CCN1C(=O)c2ccccc2C1=O)NCc1ccccc1`: the inhibition is 5.94% (inactive).

In the case of `CCN(CC)c1ccccc1`, the inhibition is -3.57% (inactive). On to `CCN(CC)c1ccc(NC(=O)Nc2ccc(C(C)=O)cc2)cc1`, for which the inhibition is 7.64% (inactive). For `CCN(CC)c1ccc(C(=S)NCc2ccccc2)cc1` the value was -0.32% (inactive); for `CCN(CC)c1ccc(/C=C2\C(=O)c3ccc(C(=O)O)cc3C2=O)cc1`, 20.7% (inactive).

For `CCN(CC)c1ccc(C(=O)O)cc1`, the inhibition is 15.6% (inactive). For `CCN(CC)c1ccc(SS(=O)(=O)O)cc1` the value was -7.03% (inactive) and 0.65% (inactive).

`COC(=O)C1=C(C)N(CCCC(=O)O)C(=O)NC1c1ccccc1OS(=O)(=O)c1ccc([N+](=O)[O-])cc1` (stereo not drawn): the inhibition is 13.1% (inactive). For `Cc1cc(C)cc(NC(=O)COC(=O)CCc2ccc(S(=O)(=O)N3CCOCC3)cc2)c1` the value was 3.45% (inactive); for `Cc1cccc2cc(C#N)c(SCC(=O)Nc3ccccc3N3CCOCC3)nc12`, -15.7% (inactive).

With `Cc1ccc([N+](=O)[O-])cc1S(=O)(=O)Nc1ccc(-c2ccc(N3CCOCC3)nn2)cc1`, the inhibition was -3.07% (inactive). For `COCCCNC(=O)c1ccc2c3c(onc13)-c1ccccc1C2=O` the value was 17.2% (inactive). Regarding `COC(CNC(=O)c1coc2nc3ccccc3nc12)OC`, the inhibition was 17% (inactive). In the case of `CCOC(=O)N1CCN(C(=O)c2cn(CC)c3ccc(S(=O)(=O)N4CCC(C)CC4)cc3c2=O)CC1` it was -9.88% (inactive); in that of `CCOc1ccc(C(=O)N/N=C(\c2ccccc2)c2ccccn2)cc1`, -0.16% (inactive); in that of `C/C(CC(=O)Nc1ccccn1)=N\NC(=O)c1cnccn1`, -7.52% (inactive).

As for `CCc1ccc(NC(=S)N(Cc2ccccc2)Cc2ccccn2)cc1`, the inhibition was 11.1% (inactive).

For the compound `O=C(NN=C(c1ccccc1)c1ccccn1)c1ccccc1`, the inhibition is -14.3% (inactive).

As to `O=C(CCc1nnc(COc2ccccc2)o1)NCCc1cccs1`, the inhibition was -7.18% (inactive). In the case of `FC(F)(F)c1ccc(Cl)c(-n2c(-c3cc(C4CC4)[nH]n3)n[nH]c2=S)c1` it was 8.02% (inactive). In the case of `CC(CC(=O)OCC(=O)NC1CCS(=O)(=O)C1)c1ccccc1` (stereo not drawn) it was 4% (inactive); in that of `CC(=O)N(Cc1cccs1)Cc1cc2ccc(C)c(C)c2nc1Cl`, -4.22% (inactive). In the case of `Cc1ccc2oc(Nc3nc(C)c(C)c(C)n3)nc2c1` it was -16.7% (inactive).

As to `Cc1ccc2oc(Nc3nc(C)cc(C)n3)nc2c1`, the inhibition was -7.76% (inactive). In the case of `Cc1cc(C)nc(Nc2nc3ccccc3o2)n1` it was -16.8% (inactive); in that of `Cc1nc(Nc2nc3ccccc3o2)nc(C)c1C`, 5% (inactive); in that of `CCCSc1nc2cc(C)c(C)cc2n1CC(C)O` (stereo not drawn), -12.9% (inactive). For the compound `Cc1ccc(C(=O)Nc2cccc(C(F)(F)F)c2)cc1NC(=O)c1c[nH]c2cc(C(F)(F)F)ccc2c1=O`, the inhibition was -5.49% (inactive). For `CC(C)N(C(=O)CN1C(=O)NC2(CCCCCC2)C1=O)C(C)C` the value was -2.18% (inactive). In the case of `Cc1cccc(C)c1NC(=O)c1sccc1SCC#N` it was -4.84% (inactive); in that of `C[n+]1c2cc(N)ccc2cc2ccc(N)cc21`, -0.44% (inactive) and -3.15% (inactive).

`CC[n+]1c(-c2ccccc2)c2cc(N)ccc2c2ccc(N)cc21`: the inhibition is 7.81% (inactive). In the case of `Cc1ccc2c(c1)c1c3n2CCN(C(=O)CN2CCN(C)CC2)C3CCC1` (stereo not drawn) it was 7.29% (inactive); in that of `Cc1ccc2c(c1)c1c3n2CCN(C(=O)CCl)C3CCC1` (stereo not drawn), 1.19% (inactive); in that of `COc1ccc(Nc2nc(N)nc(CSC(=S)N3CCN(C)CC3)n2)cc1`, -7.34% (inactive). For `CN(C)c1ccc(N=Nc2ccc(S(N)(=O)=O)cc2)cc1` the value was 12.4% (inactive); for `CN(C)c1ccc(C2Nc3cccc4cccc(c34)N2)cc1`, 1.96% (inactive); for `CN(C)c1cccc2cccc(N(C)C)c12`, 11.8% (inactive). In the case of `Cc1ccc(N=Nc2ccc(O)cc2)c(Br)c1` it was 10.2% (inactive); in that of `Cc1ccc(S(=O)(=O)NCCSc2ncccn2)cc1`, 2.89% (inactive). Consider `C=CCNC(=S)/C(=C(/[O-])c1ccc([N+](=O)[O-])cc1)[n+]1ccccc1`, for which the inhibition was -7.17% (inactive). As to `COc1ccc(C(=O)COC(=O)CCn2nnc(-c3cccc(O)c3OC)n2)cc1`, the inhibition is -2.1% (inactive).

For the compound `CC(=O)Nc1ccc(S(=O)(=O)NC2=C(N3CCN(c4ccc(F)cc4)CC3)C(=O)c3ccccc3C2=O)cc1`, the inhibition is 27.2% (inactive).

As for `CC1CCCN(C2=C(NS(=O)(=O)c3ccc(Br)cc3)C(=O)c3ccccc3C2=O)C1` (stereo not drawn), the inhibition is 27.1% (inactive).

On to `NC(=O)C1CCN(C2=C(NS(=O)(=O)c3ccccc3)C(=O)c3ccccc3C2=O)CC1`, for which the inhibition is 24.5% (inactive). For `CN1CCN(C2=C(NS(=O)(=O)c3ccccc3)C(=O)c3ccccc3C2=O)CC1` the value was -2.49% (inactive); for `CC1CCN(C2=C(NS(=O)(=O)c3ccc(Cl)cc3)C(=O)c3ccccc3C2=O)CC1`, -3.44% (inactive).

Regarding `CN(C(=O)c1cccs1)c1ccc(OCC(=O)N2CCC(C(N)=O)CC2)cc1`, the inhibition is -3.1% (inactive). For `CCOC(=O)C(C#N)=C1CCN(Cc2ccccc2)CC1` the value was -28.1% (inactive); for `CCOC(=O)/C(C#N)=C1\C(=O)N(Cc2ccccc2)c2ccccc21`, 13.1% (inactive); for `O=C(N/N=C/c1cn(-c2ccccc2)nc1-c1cccnc1)c1ccccc1`, -7.1% (inactive). For `O=C(c1ccc2ccccc2n1)N1CCN(c2ccccc2)CC1` the value was -4.44% (inactive); for `CC(=O)c1ccc(Nc2c([N+](=O)[O-])ccc3nonc23)cc1`, 6.86% (inactive).

As to `COc1ccc(NC2=NC3(CCCCC3)N=C(N)N2)cc1`, the inhibition is -15.4% (inactive).

Turning to `COc1ccc(Nc2ccc3c(c2)=NC2(CCCCC2)[N+]=3[O-])cc1`, the inhibition was 26.2% (inactive). For `Cc1ccc(NC(=O)c2ccc(Nc3c([N+](=O)[O-])cc([N+](=O)[O-])cc3[N+](=O)[O-])cc2)cc1` the value was 2.68% (inactive); for `COC(=O)C1=C(c2cccc(OC)c2OC)C[C@@H]2CC[C@H]1N2C(=O)NCCS(C)=O` (stereo partly drawn), -8.82% (inactive); for `CC1Cc2ccccc2N1C(=O)COC(=O)c1ccc(Cl)c(S(=O)(=O)N2CCOCC2)c1` (stereo not drawn), 9.33% (inactive). For `COC(=O)c1nnn(-c2cccc(Cl)c2)c1C(=O)OC`, the inhibition was -5.37% (inactive). In the case of `O=C(CN(Cc1ccc(F)cc1)C(=O)CCC(=O)Nc1nccs1)NCC1CCCO1` (stereo not drawn) it was -15.5% (inactive).

By inhibition is commonly meant the relative decrease from the control value, in per cent.
